Assay results published in PubChem BioAssay (NCATS).
Values joined by “and” are separate entries in the source; they are usually repeats but may differ in a detail not shown here. Identical values can stand only once. Results filed as inconclusive are left out. Active and inactive are the calls of the source. Unless noted, calls follow the shape of the dose curve; as a rule, active = well fitted curve in the direction sought with a large enough effect; inconclusive = small, poorly fitted or top-dose-only effect, or another doubt; inactive = no such curve, though single readings can be large; an effect the other way counts as inactive or inconclusive.

What was measured:
[1] = qHTS profiling of the MIPE4 collection as inhibitors of Plasmodium falciparum (DD2) proliferation (AID 743345; call rule not given here); conditions: P. falciparum Dd2 in erythrocytes, SYBR Green DNA, 72 h; at 28.5 µM (top of the series) unless noted
Outline: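 Parasite DNA was quantified by SYBR Green I fluorescence (ex 485, em 535 nm) after overnight lysis in saponin/Triton buffer at room temperature. Cultures at 0.3% parasitemia and 2.5% hematocrit were first exposed to compound for 72 h at 37 C; signals were normalised to artemisinin (0.29 uM) and vehicle wells.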

[2] = Cell Viability - N2a (AID 540); conditions: N2a mouse neuroblastoma cell viability; at 92.2 µM (top of the series);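 also: cells exposed to compound for 40 h at 37 °C; plate controls were DMSO alone for no effect and tamoxifen control for full effect; nearly all actives have a fitted effect of over 45% in size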
Outline: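 In this qHTS cytotoxicity screen, ATP-dependent luciferase luminescence reports viable N2a cells after a 40 hr compound exposure in complete culture medium. Potencies are AC50 values from standard Hill equation fits.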

[3] = Cell Viability - NIH 3T3 (AID 541); conditions: NIH 3T3 cell viability, qHTS; at 92.2 µM (top of the series);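 also: cells exposed to compound for 40 hours; plate controls were DMSO alone for no effect and tamoxifen positive control for full effect; nearly all actives have a fitted effect of over 25% in size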
Outline: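 In this cytotoxicity screen, acute toxicity is scored as an ATP drop measured by CellTiter-Glo in NIH 3T3 fibroblasts following a 40 hr, 37 °C incubation with compound.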

[4] = Cell Viability - Renal Proximal Tubule (AID 545); conditions: renal proximal tubule cells viability; series mostly up to 91.7 µM;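 also: cells exposed to compound for 40 hours; nearly all actives have a fitted effect of over 40% in size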
Outline: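 Luminescent ATP signal (CellTiter-Glo) served as the viability read-out after 40 hr compound exposure of freshly isolated rat proximal tubule cells at 37 °C. Concentration-dependent ATP loss was fitted with the Hill equation to give AC50.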

[5] = Cellular Toxicity (caspase-3) Jurkat (AID 655); conditions: Jurkat caspase-3 activation, luminescence, DMSO = 0%, tamoxifen = 100%; series mostly up to 92.2 µM;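 also: cells exposed to compound for 16 h at 37 °C before reading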
Outline: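 5000 Jurkat cells/well; compound 16 hr, 37 °C; Caspase-Glo 3/7 added, 20 min RT; luminescence read. Norm: DMSO = 0%, tamoxifen 100 uM = 100%. AC50, Hill model.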

[6] = Cellular Toxicity (caspase-3) Mesangial (AID 660); conditions: mesangial cells, normalized: DMSO 0%, 100 µM tamoxifen 100%; series mostly up to 91.7 µM;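 also: combined caspase 3 and 7 activity read by Caspase-Glo luminescence; cells exposed to compound for 16 h before the caspase read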
Outline: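 AC50 values come from Hill-equation fits of caspase 3/7 activation, measured as Caspase-Glo luminescence in human glomerular mesangial cells exposed to compound for 16 h at 37 °C; 100% set by 100 uM tamoxifen.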

[7] = Cell Viability - LYMP2-006 (AID 978); conditions: LYMP2-006 lymphoblastoid cell viability, qHTS; series mostly up to 92.2 µM; also: % is scaled to controls: 0 for no effect and ±100 for the full control effect; nearly all actives have a fitted effect of over 60% in size
Outline: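 Cells are seeded at 2500 per well and rested 5 hr at 37 C. Compounds are added across a concentration series for 24 hr at 37 C, after which ATP is quantified by luciferase luminescence.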

[8] = Cell Viability - LYMP2-010 (AID 981); conditions: LYMP2-010 lymphoblastoid cell viability, qHTS; series mostly up to 92.2 µM; also: nearly all actives have a fitted effect of over 55% in size; also: potency is read from the fitted curve at half-maximal effect
Outline: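 This 24 hr viability screen uses LYMP2-010 lymphoblastoid cells, quantifies ATP via luciferase luminescence, and derives AC50 from Hill fits of qHTS concentration-response data.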

[9] = Cell Viability - LYMP2-026 (AID 989); conditions: LYMP2-026 lymphoblastoid cell viability, qHTS; series mostly up to 92.2 µM;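 also: cells exposed to compound for 24 h at 37 °C; % is scaled to controls: 0 for no effect and ±100 for the full control effect; nearly all actives have a fitted effect of over 50% in size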
Outline: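 Acute toxicity screen in complete culture medium, with 24 hr compound exposure at 37 C. Viability read as cellular ATP via luciferase reaction, with tetraoctylammonium bromide (6.4pM to 92 uM) as positive control.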

[10] = Cell Viability - LYMP1-002 - Assay at 24 hr (AID 993); conditions: LYMP1-002 lymphoblastoid cells viability; series mostly up to 92.2 µM; also: % is scaled to controls: 0 for no effect and ±100 for the full control effect
Outline: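 Viability was judged from intracellular ATP using a luciferase read-out, following a 24-hour compound incubation at 37 C of lymphoblastoid cells seeded at 2500 per well. Concentration-response data were fitted to the Hill equation for AC50.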

[11] = Cell Viability - LYMP1-002 - Assay at 40 hr (AID 994); conditions: LYMP1-002 lymphoblastoid cell viability; series mostly up to 92.2 µM; also: nearly all actives have a fitted effect of over 60% in size; also: potency is read from the fitted curve at half-maximal effect
Outline: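 Concentration-dependent ATP loss after 40 hr treatment at 37 C defined toxicity; AC50 values were obtained by fitting the standard Hill equation.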

[12] = qHTS Assay for Identification of Small Molecule Inducers of Hypoxia Response (AID 2120; active = well fitted curve in the direction sought with a large enough effect in the signal ratio, with a control signal flat, not every such curve was filed as active; the % refers to the signal ratio; also: 0% is about no effect); conditions: hypoxia response reporter cells, beta-lactamase ratio readout; series mostly up to 104 µM
Outline: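 HRE-bla ME-180, 2500 cells/well, 0.5% dialyzed FBS medium; cpd titration, 17 h 37 degrees C; CCF4 2.5 h RT; Ex 405, Em 460/530 ratio -> %Activity, AC50.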

[13] = biological target: Glucocorticoid receptor (Homo sapiens) (UniProt P04150); assay: qHTS assay for small molecule antagonists of glucocorticoid receptor signaling (AID 588533; active = well fitted inhibition curve with a large enough effect in the signal ratio, with a control signal flat, not every such curve was filed as active; the % refers to the signal ratio;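 also: cells stimulated with 2 nM dexamethasone as agonist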; also: potency is read from the fitted curve at half-maximal effect); conditions: HeLa MMTV-bla, GRE beta-lactamase ratio, antagonist mode, 18 h; series mostly up to 76.8 µM
Outline: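 Antagonist-mode qHTS: compound titrations added to GRE-bla HeLa cells, then dexamethasone 2 nM final; 18 h, 37 C. CCF4 FRET fluorescence normalized to dexamethasone and DMSO; IC50 from Hill fit.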

[14] = biological target: Peroxisome proliferator-activated receptor delta (Homo sapiens) (UniProt Q03181); assay: qHTS assay for small molecule agonists of peroxisome proliferator-activated receptor delta signaling (AID 588534; calls by dose curve;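 also: 0% = DMSO basal wells and 100% = positive control agonist at 10 µM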); conditions: HEK293T PPARdelta-UAS-bla, beta-lactamase ratio, 18 h; series mostly up to 76.7 µM
Outline: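 EC50 and efficacy values derive from Hill fits of a concentration series in a beta-lactamase reporter cell assay. Exposure is 18 hrs at 37 C, with CCF4 fluorescence as the readout.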

[15] = biological target: Peroxisome proliferator-activated receptor gamma (Homo sapiens) (UniProt P37231); assay: qHTS assay for small molecule agonists of peroxisome proliferator-activated receptor gamma signaling (AID 588536; active = well fitted curve in the direction sought with a large enough effect in the signal ratio, with a control signal flat, not every such curve was filed as active; the % refers to the signal ratio;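 also: 0% = DMSO basal wells and 100% = rosiglitazone at 2 µM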); conditions: HEK293 PPARg-UAS-bla, beta-lactamase ratio, 16 h, percent of rosiglitazone response, DMSO as zero; series mostly up to 76.7 µM
Outline: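 Beta-lactamase reporter read-out: CCF4 fluorescence (ex 405, em 460/530 nm) after 2 h at RT. HEK293 GeneBLAzer cells were treated for 16 h at 37 C. Hill fits gave EC50 and efficacy versus 2 uM rosiglitazone (100%) and DMSO (0%).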

[16] = qHTS assay for small molecule antagonists of retinoid X receptor alpha signaling (AID 588546; active = well fitted inhibition curve with a large enough effect in the signal ratio, with a control signal flat, not every such curve was filed as active; the % refers to the signal ratio;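 also: cells stimulated with 9-cis-retinoic acid as agonist; % is scaled to controls: 0 for no effect and ±100 for the full control effect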); conditions: HEK293T RXRa-UAS-bla, beta-lactamase ratio, antagonist mode; measured here: W530 green channel, cytotoxicity proxy
Outline: (§1)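 Beta-lactamase reporter inhibition, read as CCF4 fluorescence ratio (ex 405, em 460/530 nm) after 2 h at RT. HEK293T UAS-bla cells, 2500/well, were stimulated with 9-cis-RA at 500 or 100 nM final alongside test compound for 18 h at 37 C.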

[17] = biological target: Retinoic acid receptor RXR-alpha (Homo sapiens) (UniProt P19793); assay: as above; conditions: HEK293T RXRa-UAS-bla, beta-lactamase ratio, antagonist mode
Outline: as §1

[18] = biological target: Voltage-gated inwardly rectifying potassium channel KCNH2 (Homo sapiens) (UniProt Q12809); assay: qHTS Assay for Small Molecule Inhibitors of the Human hERG Channel Activity (AID 588834); conditions: U2OS BacMam hERG, FluxOR thallium flux fluorescence; series mostly up to 46.1 µM;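 also: lower thallium flux fluorescence means stronger hERG block; nearly all actives have a fitted effect of over 50% in size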; also: potency is read from the fitted curve at half-maximal effect
Outline: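 Step 1: BacMam hERG transduction of U2OS, 4 hrs RT. Step 2: overnight 37 °C, plate 2000 cells/well, 4 hr. Step 3: FluxOR load, compound 10 min, stimulate, read fluorescence.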

[19] = qHTS assay for small molecule disruptors of the mitochondrial membrane potential - 1 hr assay (AID 651754; calls by dose curve; also: nearly all actives have a fitted effect of over 35% in size; also: potency is read from the fitted curve at half-maximal effect); conditions: series mostly up to 92.2 µM
Outline: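 In this qHTS format, a 1 hr compound treatment of HepG2 cells precedes Mito-MPS staining, and membrane potential is judged from aggregate (red) against monomer (green) fluorescence intensity.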

[20] = biological target: Tumor necrosis factor (Homo sapiens) (UniProt P01375); assay: qHTS assay to identify small molecules that stimulate Tumor Necrosis Factor-alpha (TNF-alpha) secretion (AID 651757; active = well fitted curve in the direction sought with a large enough effect in the signal ratio; the % refers to the signal ratio; also: 0% is about no effect); conditions: Human cells, HTRF 665/615 ratio; series mostly up to 92.2 µM
Outline: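 Using 3000 THP-1 cells per well, compounds and controls were applied for 17 hrs at 37 C. Detection followed with two labeled anti-TNF-alpha antibodies (cryptate donor, XL665 acceptor) for 3 hr at room temperature, measured by TR-FRET.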

Chain of Tumor necrosis factor (Homo sapiens) (P01375 whole entry, looked up): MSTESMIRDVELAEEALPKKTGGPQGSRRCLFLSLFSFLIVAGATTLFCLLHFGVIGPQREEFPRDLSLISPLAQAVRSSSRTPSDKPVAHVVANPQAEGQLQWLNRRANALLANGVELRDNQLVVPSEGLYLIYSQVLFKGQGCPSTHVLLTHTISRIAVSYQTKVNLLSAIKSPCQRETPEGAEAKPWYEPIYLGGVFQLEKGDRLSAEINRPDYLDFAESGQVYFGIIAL
Chain of Glucocorticoid receptor (Homo sapiens) (P04150 whole entry, looked up): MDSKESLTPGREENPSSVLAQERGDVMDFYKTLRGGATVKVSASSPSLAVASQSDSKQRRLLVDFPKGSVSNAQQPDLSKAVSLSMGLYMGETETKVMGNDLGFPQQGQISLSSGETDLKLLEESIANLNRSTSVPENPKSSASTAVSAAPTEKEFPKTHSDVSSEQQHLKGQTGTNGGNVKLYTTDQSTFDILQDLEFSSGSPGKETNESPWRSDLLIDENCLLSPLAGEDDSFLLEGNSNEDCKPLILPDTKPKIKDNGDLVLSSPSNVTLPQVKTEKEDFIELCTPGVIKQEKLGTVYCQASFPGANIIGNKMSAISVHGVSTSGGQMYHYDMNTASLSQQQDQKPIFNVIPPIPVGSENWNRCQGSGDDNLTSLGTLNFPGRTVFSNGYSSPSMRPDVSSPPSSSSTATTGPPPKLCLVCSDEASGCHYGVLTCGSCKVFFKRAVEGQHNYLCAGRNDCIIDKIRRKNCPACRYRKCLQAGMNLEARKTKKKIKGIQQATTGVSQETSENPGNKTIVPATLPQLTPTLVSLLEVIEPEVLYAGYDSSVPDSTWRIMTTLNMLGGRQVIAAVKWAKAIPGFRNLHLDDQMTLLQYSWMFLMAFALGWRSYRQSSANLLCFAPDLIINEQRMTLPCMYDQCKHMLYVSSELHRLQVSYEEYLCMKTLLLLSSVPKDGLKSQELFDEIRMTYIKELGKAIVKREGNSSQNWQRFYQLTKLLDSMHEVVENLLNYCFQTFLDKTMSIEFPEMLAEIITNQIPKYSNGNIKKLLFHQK
Chain of Peroxisome proliferator-activated receptor gamma (Homo sapiens) (P37231 whole entry, looked up): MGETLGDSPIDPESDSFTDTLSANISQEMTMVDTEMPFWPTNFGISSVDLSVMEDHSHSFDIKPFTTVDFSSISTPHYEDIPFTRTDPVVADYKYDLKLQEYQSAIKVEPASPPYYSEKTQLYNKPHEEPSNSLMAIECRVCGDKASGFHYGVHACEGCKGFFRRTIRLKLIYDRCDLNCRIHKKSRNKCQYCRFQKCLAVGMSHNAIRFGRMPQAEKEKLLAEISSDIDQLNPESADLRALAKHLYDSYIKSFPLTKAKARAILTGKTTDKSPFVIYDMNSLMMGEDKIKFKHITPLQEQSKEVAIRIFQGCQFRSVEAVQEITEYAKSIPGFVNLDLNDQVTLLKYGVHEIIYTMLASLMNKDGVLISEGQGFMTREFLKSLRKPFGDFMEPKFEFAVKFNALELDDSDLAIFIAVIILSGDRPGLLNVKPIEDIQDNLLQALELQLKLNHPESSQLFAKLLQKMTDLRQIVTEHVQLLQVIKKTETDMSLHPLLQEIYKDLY
Chain of Voltage-gated inwardly rectifying potassium channel KCNH2 (Homo sapiens) (Q12809 whole entry, looked up): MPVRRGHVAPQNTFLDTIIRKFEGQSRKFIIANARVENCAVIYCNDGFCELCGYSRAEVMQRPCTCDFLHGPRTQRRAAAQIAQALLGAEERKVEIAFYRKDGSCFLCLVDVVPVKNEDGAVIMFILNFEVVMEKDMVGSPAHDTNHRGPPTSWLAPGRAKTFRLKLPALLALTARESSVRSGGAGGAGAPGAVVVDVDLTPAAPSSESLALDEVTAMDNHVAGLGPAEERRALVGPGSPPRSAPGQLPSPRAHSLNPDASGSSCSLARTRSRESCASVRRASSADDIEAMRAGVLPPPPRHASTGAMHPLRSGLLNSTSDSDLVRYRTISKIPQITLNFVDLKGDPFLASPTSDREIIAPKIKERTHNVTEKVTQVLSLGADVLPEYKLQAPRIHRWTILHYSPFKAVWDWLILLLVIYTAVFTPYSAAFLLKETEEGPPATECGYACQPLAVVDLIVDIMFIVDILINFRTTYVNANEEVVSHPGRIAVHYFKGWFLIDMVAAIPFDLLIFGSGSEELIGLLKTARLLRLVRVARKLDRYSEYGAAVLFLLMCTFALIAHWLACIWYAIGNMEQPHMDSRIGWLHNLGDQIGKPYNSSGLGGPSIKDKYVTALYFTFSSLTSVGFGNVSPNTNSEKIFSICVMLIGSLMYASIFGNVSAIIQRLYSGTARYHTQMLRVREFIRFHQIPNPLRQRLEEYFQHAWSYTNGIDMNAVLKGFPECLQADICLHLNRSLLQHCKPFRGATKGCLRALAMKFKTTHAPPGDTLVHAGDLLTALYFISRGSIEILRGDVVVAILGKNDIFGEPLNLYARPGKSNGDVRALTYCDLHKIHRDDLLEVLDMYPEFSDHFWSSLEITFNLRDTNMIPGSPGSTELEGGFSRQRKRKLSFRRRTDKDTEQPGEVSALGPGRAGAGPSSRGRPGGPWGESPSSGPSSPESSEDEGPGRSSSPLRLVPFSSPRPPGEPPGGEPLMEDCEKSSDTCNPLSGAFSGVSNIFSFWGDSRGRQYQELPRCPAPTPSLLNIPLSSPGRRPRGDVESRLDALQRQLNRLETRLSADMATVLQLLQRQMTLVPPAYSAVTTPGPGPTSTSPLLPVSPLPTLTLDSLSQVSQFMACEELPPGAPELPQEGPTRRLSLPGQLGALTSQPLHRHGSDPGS
Chain of Peroxisome proliferator-activated receptor delta (Homo sapiens) (Q03181 whole entry, looked up): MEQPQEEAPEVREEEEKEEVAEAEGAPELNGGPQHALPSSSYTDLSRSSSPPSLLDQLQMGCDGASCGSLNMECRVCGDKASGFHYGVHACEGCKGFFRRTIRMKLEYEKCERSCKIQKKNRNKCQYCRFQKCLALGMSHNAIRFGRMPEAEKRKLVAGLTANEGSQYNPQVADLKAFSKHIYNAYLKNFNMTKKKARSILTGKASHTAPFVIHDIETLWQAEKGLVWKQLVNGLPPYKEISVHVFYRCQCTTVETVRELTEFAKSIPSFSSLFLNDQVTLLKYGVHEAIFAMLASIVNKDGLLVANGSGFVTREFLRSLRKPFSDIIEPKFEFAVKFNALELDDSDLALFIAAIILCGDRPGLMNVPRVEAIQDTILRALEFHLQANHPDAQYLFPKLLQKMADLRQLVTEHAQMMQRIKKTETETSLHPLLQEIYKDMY
Chain of Retinoic acid receptor RXR-alpha (Homo sapiens) (P19793 whole entry, looked up): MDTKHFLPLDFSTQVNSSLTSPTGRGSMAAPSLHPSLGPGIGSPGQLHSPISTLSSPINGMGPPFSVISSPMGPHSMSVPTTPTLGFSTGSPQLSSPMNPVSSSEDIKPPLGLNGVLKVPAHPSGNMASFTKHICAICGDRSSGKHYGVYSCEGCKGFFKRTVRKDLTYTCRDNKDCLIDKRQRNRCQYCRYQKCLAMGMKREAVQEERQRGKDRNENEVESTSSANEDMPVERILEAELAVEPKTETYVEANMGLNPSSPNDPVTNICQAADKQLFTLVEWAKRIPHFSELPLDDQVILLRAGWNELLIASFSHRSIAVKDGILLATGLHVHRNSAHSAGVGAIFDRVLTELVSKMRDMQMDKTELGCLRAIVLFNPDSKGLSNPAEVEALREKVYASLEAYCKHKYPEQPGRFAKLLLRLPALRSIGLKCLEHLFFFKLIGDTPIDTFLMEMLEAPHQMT

COC1CCC(N(C(=O)C2CCC(C)CC2)c2cc(C3=CCCCC3)sc2C(=O)O)CC1 (stereo not given)
61.5%: parasite growth remaining, % of DMSO control (lower = more inhibition) [1]

CCCNC(=O)Nc1ccc(Oc2ncnc3cc(OC)c(OC)cc23)cc1Cl
61.5%: parasite growth remaining, % of DMSO control (lower = more inhibition) [1]

O=C1c2cccc(O)c2C(=O)c2c(O)cc(CO)cc21
99.1%: parasite growth remaining, % of DMSO control (lower = more inhibition) [1]

COc1ccc(CCC(=O)Nc2nc3ccc(Cl)cc3s2)cc1OC
66.5%: parasite growth remaining, % of DMSO control (lower = more inhibition) [1]

C[C@@H](c1ncncc1F)[C@](O)(Cn1cncn1)c1ccc(F)cc1F
104%: parasite growth remaining, % of DMSO control (lower = more inhibition) [1]

CC(=O)/C=C/c1ccccc1
-5.45%: max response [16]
active: activity change, negative = cytotoxicity [3] -123%
inactive: activity change, negative = cytotoxicity [2] -5.72% | outcome [4] | outcome [5] | outcome [6] | outcome [7] | Potency [8] | outcome [9] | outcome [10] | Potency [11] | outcome [12] | Potency [13] | Potency [14] | outcome [15] | max response [17] 11.5% | Potency [18] | Potency [19] | outcome [20]

c1ccc2c(c1)-c1cccc3cccc-2c13
inactive: activity change, negative = cytotoxicity [2] -25.7% | activity change, negative = cytotoxicity [3] -24% | outcome [4] | outcome [5] | outcome [6] | outcome [7] | Potency [8] | outcome [9] | outcome [10] | Potency [11] | Potency [14] | max response [17] -2.14% | outcome [20]
-3.55%: max response [16]

Oc1ccccc1Cl
-10.5%: max response [16]
inactive: activity change, negative = cytotoxicity [2] -11.6% | activity change, negative = cytotoxicity [3] -20.7% | outcome [4] | outcome [5] | outcome [6] | outcome [7] | Potency [8] | outcome [9] | outcome [10] | Potency [11] | outcome [12] | Potency [13] | Potency [14] | outcome [15] | max response [17] 10.4% | Potency [18] | Potency [19] | outcome [20]

COC1=CC(=O)OC(CCc2ccc3c(c2)OCO3)C1 (stereo not given)
inactive: activity change, negative = cytotoxicity [2] -20.1% | outcome [4] | outcome [6] | outcome [7] | outcome [9] | outcome [10] | outcome [12] | outcome [15] | Potency [18] | Potency [19] | outcome [20]

CC(C)COC(=O)c1ccccc1C(=O)OCC(C)C
-12.2%: max response [16]
inactive: activity change, negative = cytotoxicity [2] -12.6% | activity change, negative = cytotoxicity [3] -26.2% | outcome [4] | outcome [5] | outcome [6] | outcome [7] | Potency [8] | outcome [9] | outcome [10] | Potency [11] | outcome [12] | Potency [13] | outcome [15] | max response [17] 12.8% | Potency [19] | outcome [20]

Oc1ccccc1O
inactive: Potency [14]
active: Potency [8] 20 µM | Potency [11] 15.8 µM | Potency [13] 35.5 µM

CC[C@H](CC#N)OC(=O)N[C@@H](C)c1cccc(NC(=O)Nc2ccc(-c3cnco3)c(OC)c2)c1
66.9%: parasite growth remaining, % of DMSO control (lower = more inhibition) [1]

CN1[C@@H](CC(=O)c2ccccc2)CCC[C@H]1C[C@H](O)c1ccccc1
active: Potency [18] 4.47 µM

c1ccc(Nc2ccc3ccccc3c2)cc1
active: Potency [18] 25.1 µM | Potency [19] 37.6 µM
-7.73% and -2.18%: max response [16]
inactive: activity change, negative = cytotoxicity [3] -27% | outcome [5] | outcome [7] | Potency [8] | outcome [9] | outcome [10] | Potency [11] | outcome [12] | Potency [13] | Potency [14] | outcome [15] | max response [17] 4.38% and -18.9%

CCOC(=O)c1ccccc1N
inactive: activity change, negative = cytotoxicity [2] 3.3% | activity change, negative = cytotoxicity [3] -0.518% | outcome [4] | outcome [5] | outcome [6] | outcome [7] | Potency [8] | outcome [9] | outcome [10] | Potency [11] | outcome [12] | Potency [13] | Potency [14] | outcome [15] | max response [17] 10.1% | Potency [18] | Potency [19] | outcome [20]
-2.66%: max response [16]
